Bioassay records (PubChem BioAssay)
APEX1 inh – APE1 (human) endonuclease inhibition. P27695. recombinant APE1, TAMRA/BHQ-2 abasic DNA cleavage fluorescence. Potency, µM (doses to about 65.8 µM), without a hit: top-dose activity change, negative = inhibition, hits mostly inhibitors. 350,000 compounds, 0.35% hits;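 note: plate controls were vehicle for no effect and reference inhibitor for full effect; nearly all actives have a fitted effect of over 55% in size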
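Endonuclease cleavage of a quenched abasic-site DNA duplex (50 nM) by APE1 (0.75 nM) was tracked by TAMRA dequenching. Compounds were preincubated with enzyme 15 min at room temperature; data normalized to buffer-only and DMSO wells plus NSC13755 control.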
JMJD2E inh – JMJD2E (human) inhibition; B2RXH2; JMJD2E catalytic domain, FDH-coupled NADH fluorescence (FDH is formaldehyde dehydrogenase); Potency, µM (doses to about 57.1 µM), for the others: top-dose activity change, negative = inhibition, hits mostly inhibitors; 230,000 compounds, 1.6% hits; AID 2147; active = well fitted inhibition curve with a large enough effect, not every such curve was filed as active; inconclusive = small, poorly fitted or top-dose-only effect, or another doubt; inactive = no such curve, though single readings can be large or run the other way;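 note: 0% = wells with enzyme and -100% = buffer wells without enzyme; nearly all actives have a fitted effect of over 50% in size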
KAT2A inh – GCN5L2 (KAT2A) acetyltransferase inhibition | GCN5L2 HAT assay, ThioGlo1 CoA-SH fluorescence | Potency, µM (highest dose often 58.9 µM), for the others: top-dose activity change, negative = inhibition, most hits filed as inhibitors | 390,000 compounds, 0.21% hits
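Titration-based screen in which CoA formation is detected via maleimide probe ThioGlo1 (50uM) turning fluorescent on thiol reaction; substrates H3(1-25) 75uM and acetyl-CoA 70uM, GCN5L2 20nM, 20 min incubation at room temperature.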
BLM inh – Bloom syndrome helicase (human) inhibition; P54132; recombinant BLM DNA unwinding, fluorescence dequenching; Potency, µM (top dose mostly 56.1 µM), for inactives: top-dose activity change, negative = inhibition, usual class: inhibitors; 350,000 compounds, 0.2% hits;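 note: plate controls were vehicle for no effect and no enzyme for full effect; nearly all actives have a fitted effect of over 35% in size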
Target sequence (P54132 whole entry, looked up): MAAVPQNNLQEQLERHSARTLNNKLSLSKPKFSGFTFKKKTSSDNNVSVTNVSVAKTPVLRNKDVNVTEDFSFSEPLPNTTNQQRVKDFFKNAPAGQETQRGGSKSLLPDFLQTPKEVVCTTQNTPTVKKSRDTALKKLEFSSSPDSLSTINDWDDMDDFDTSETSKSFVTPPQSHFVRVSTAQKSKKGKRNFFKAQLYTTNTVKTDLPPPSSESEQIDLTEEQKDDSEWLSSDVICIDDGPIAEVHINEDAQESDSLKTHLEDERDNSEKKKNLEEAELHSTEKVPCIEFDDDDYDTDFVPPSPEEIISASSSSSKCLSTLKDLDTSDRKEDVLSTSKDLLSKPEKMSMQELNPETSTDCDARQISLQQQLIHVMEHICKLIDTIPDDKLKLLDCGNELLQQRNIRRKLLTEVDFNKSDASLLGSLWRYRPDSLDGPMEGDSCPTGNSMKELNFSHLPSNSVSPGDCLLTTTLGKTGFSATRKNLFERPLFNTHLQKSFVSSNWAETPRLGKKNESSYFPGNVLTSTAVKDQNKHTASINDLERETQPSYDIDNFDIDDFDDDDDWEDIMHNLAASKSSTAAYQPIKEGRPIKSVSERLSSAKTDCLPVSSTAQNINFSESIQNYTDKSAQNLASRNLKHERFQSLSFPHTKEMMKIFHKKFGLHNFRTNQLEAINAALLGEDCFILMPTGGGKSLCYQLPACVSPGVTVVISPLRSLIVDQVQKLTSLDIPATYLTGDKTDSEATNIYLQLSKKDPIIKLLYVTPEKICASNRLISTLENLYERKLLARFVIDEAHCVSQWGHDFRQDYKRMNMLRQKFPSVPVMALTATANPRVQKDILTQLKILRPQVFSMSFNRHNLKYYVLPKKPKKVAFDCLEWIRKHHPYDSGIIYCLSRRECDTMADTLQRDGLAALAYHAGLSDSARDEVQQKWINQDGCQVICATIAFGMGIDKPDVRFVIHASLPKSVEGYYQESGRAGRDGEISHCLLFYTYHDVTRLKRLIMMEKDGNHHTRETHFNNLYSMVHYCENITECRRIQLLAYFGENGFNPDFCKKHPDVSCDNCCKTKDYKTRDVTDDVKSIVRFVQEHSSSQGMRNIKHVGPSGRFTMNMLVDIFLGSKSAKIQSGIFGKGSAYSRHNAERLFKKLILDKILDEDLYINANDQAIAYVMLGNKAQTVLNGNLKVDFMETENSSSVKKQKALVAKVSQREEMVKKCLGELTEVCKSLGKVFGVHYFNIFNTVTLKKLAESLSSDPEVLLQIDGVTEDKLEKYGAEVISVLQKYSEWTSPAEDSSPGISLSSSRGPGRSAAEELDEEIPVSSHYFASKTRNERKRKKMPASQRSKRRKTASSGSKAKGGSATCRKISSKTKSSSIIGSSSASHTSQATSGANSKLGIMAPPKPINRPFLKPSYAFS
RECQ1 inh – inhibitors of human RECQ1 DNA helicase. P46063. RECQ1 DNA unwinding, red fluorescence kinetic read. Potency, µM (series often up to 57.3 µM), without a hit: at the highest dose activity, negative = inhibition, actives largely listed as inhibitors. 240,000 compounds, 0.54% hits. AID 2549;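 note: plate controls were vehicle for no effect and no enzyme for full effect; nearly all actives have a fitted effect of over 30% in size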
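RECQ1T1 50 nM; forked duplex (20 bp + 30-nt ss tails) 200 nM, ATP 2 mM final; pH 8.0, 2 mM MgCl2, 2.5 ug/ml poly(dI-dC); 15 min compound preincubation; discontinuous kinetic read over 2 h at RT.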
TDP1 block – blocks human tyrosyl-DNA phosphodiesterase 1. Q9NUW8. recombinant TDP1, AlphaScreen DNA substrate cleavage. Potency, µM (doses to about 130 µM), for inactives: at the top dose activity change, negative = inhibition, actives largely listed as inhibitors. 350,000 compounds, 0.28% hits. AID 485290; note: nearly all actives have a fitted effect of over 40% in size
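Recombinant E. coli-expressed Tdp1 (1 nM) preincubated with compound 15 min at RT, then 5'-biotin/3'-phosphotyrosine-FITC DNA substrate (15 nM) added for 5 min. AlphaScreen beads (10 ug/ml) added, 10 min RT; tyrosine-FITC cleavage read as signal loss.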
An asterisk follows results filed as active; i = inactive; ? = inconclusive; . = not tested or not shown; ! = a repeat was not active; [ ] = dose if it differs, or a comment. This is one part of a sample in which hits are shown more often than they occur. Unless noted, calls come from the whole dose curve; as a rule, active = well fitted curve in the direction sought with a large enough effect; inconclusive = small, poorly fitted or top-dose-only effect, or another doubt; inactive = no such curve, though single readings can be large; an effect the other way counts as inactive or inconclusive. Unless noted, % is set by controls: 0 for no effect and ±100 for the full control effect; potency is the fitted concentration of half-maximal effect.

SMILES | APEX1 inh | JMJD2E inh | KAT2A inh | BLM inh | RECQ1 inh | TDP1 block
O=S(=O)(O)c1cc(I)c(O)c2ncccc12 | . | . | 5.6µM* | 30% | . | -2%
COc1cccc(CNC(=O)c2ccc(NC(=O)N3CCCCc4ccccc43)cc2)c1 | . | . | -3% | -2% | . | 2%
COc1ccc([N+](=O)[O-])cc1NC(=O)Nc1ccc(OC)c(OC)c1 | 3% | -2% | 17% | 32µM* | i | 5%
COc1ccc2c(c1OC)C(=O)OC2CC(=O)c1ccc(O)c(O)c1 (stereo unspecified) | -2% | 14µM* | -1% | 1% | -3% | -4%
CC(=O)c1ccc(NC(=O)CSc2nnc(-c3ccco3)c(-c3ccco3)n2)cc1 | 16% | 16µM* | ? | 7.9µM* | -7% | -3%
COCCn1c(=O)c(-c2ccccc2)nc2cnc(Nc3cccc(OC)c3)nc21 | 0% | . | -6% | 1% | -3% | .
Oc1ccc(CN2CCN(c3ccccc3)CC2)c2cccnc12 | 8% | 18µM* | -3% | 4% | -16% | 7%
Brc1ccc(N/N=C(/N=Nc2nn[nH]n2)c2ccccc2)cc1 | -2% | 25µM* | ? | 2% | -6% | 11%
Cc1ccccc1CSc1nnnn1-c1ccc(C(N)=O)cc1 | 3% | . | 0% | -3% | . | .
N#Cc1cc([N+](=O)[O-])c2sc(C(N)=O)[n+]([O-])c2c1 | . | . | 0% | . | . | .
CCn1c(=S)sc2c(=O)n(CC(=O)Nc3ccccc3C(F)(F)F)c(C)nc21 | -18% | . | -11% | -25% | . | 45µM*
CC(=O)N/N=C/c1ccc([N+](=O)[O-])o1 | . | . | -15% | 4% | . | .
Cc1ccc(C(=O)NC2(O)C(=O)c3ccccc3C2=O)cc1C | ? | 14µM* | 0% | -18% | 33% | -1%
O=C(c1nc2n(n1)C(c1ccc(Cl)cc1)C=C(c1ccccc1)N2)N1CCOCC1 (stereo unspecified) | 0% | ? | 22µM* | 2% | -5% | 1%
O=C(CSc1nc(-c2ccccc2)nc2c1Cc1ccccc1O2)Nc1ccccc1 | ? | 4% | -8% | 1% | -8% | -2%
CCOC(=O)c1c(C)oc2c1c(C=NCc1ccccn1)c(O)c1ccccc12 | 2% | 4µM* | -18% | -10% | -6% | 13%
Cc1cc2c(cc1S(=O)(=O)NCc1ccccc1)OCC(=O)N2 | 15% | . | 25µM*! | -1% | . | 1%
Cc1ccc(S(=O)(=O)/C=C/C#N)cc1 | -2% | . | 22µM*! | 0% | 4% | 21%
COCCCNC(=S)N/N=C/c1ccccc1O | 0% | 28µM* | -6% | -5% | i | 9%
CCCCCOC(=O)Nc1nc(=O)n(C2O[C@H](C)[C@@H](O)[C@@H]2O)cc1F (stereo partly specified) | . | . | -25% | -1% | . | 0%
CCCCC(=O)NC(c1ccccc1OC)c1ccc2cccnc2c1O (stereo unspecified) | 3% | ? | 17% | -3% | -15% | 8%
Cc1ccccc1C(=O)Nc1ccc2c(C#N)c3nc4ccccc4nc3n2c1 | ? | ? | -13% | ? | 32µM* | 11%
O=C(N/N=C/c1ccc2c(c1)OCO2)c1cccnc1 | 54% | . | -11% | 1% | . | -1%
CC1=NN(c2ccccc2)C(=O)/C1=C/c1ccc(Cl)cc1 | -3% | . | -28% | -2% | . | 12%
Cc1ccccc1-c1ccc2ncnc(-n3ccnc3)c2c1 | 0% | . | -14% | -9% | -13% | .
SMILES | APEX1 inh | JMJD2E inh | KAT2A inh | BLM inh | RECQ1 inh | TDP1 block
Cc1ccc(S(=O)(=O)Cc2nc(-c3ccc(C(=O)NCc4ccccc4F)cc3)oc2C)cc1 | . | . | 25µM* | -8% | . | 0%
CCCCn1c(NC(=O)c2ccccc2)c(C#N)c2nc3ccccc3nc21 | ? | ? | ? | 1.6µM* | 3.5µM* | 9%
CCOC(=O)c1c(-c2cccs2)csc1NC(=O)CNCCN1CCOCC1 | -1% | 22µM* | -1% | 0% | -2% | 7%
O=C(/C=C/c1ccco1)c1ccc(NC(=O)C23CC4CC(CC(C4)C2)C3)cc1 | 0% | 32µM* | -8% | ? | -3% | 0%
N#CC1=C(N)SC(N)=C(C#N)C1c1ccc(C(F)(F)F)cc1 | 13% | 13µM* | -14% | -10% | i | 7%
O=C(NCC1CC1)[C@H]1C[C@@H]1[C@H](NP(=O)(c1ccccc1)c1ccccc1)c1ccccc1 | -1% | 4% | . | -2% | 0% | 6%
COc1cc(NC2CCCCC2O)c2nc(-c3ccc(Cl)cc3)ccc2c1 (stereo unspecified) | 12% | 22µM* | 4% | -24% | -18% | -1%
N#CC1=C(N)OC2=C(CCC/C2=C/c2ccoc2)C1c1ccoc1 (stereo unspecified) | 14µM* | 25µM* | -11% | 37% | 22µM* | .
CCOC(=O)c1oc2c(O)c(O)ccc2c(=O)c1-c1nncn1-c1ccccc1 | -11% | 7.9µM* | -2% | 1% | 11% | 4%
CCCCC(C)/C=C(C)/C=C(\C)C(=O)NC1=CC(O)(/C=C/C=C/C=C/C(=O)NC2=C(O)CCC2=O)C2OC2C1=O (stereo unspecified) | ? | . | ? | ? | ? | -10%
CNCCN(C)c1nc(-c2cccs2)nc2ccccc12 | . | . | . | . | . | -3%
Cc1nc(SCc2cccc(F)c2)[nH]c(=O)c1C#N | -5% | 28µM* | -3% | -2% | i | 5%
CC(NC(=O)/C(C#N)=C/c1ccc(Cl)c([N+](=O)[O-])c1)c1ccccc1 (stereo unspecified) | 9% | 3% | -9% | -8% | 3% | -2%
C[C@H](NC(=O)/C(C#N)=C/c1ccc(O)c(O)c1)c1ccccc1 | ? | 7.1µM* | -21% | -15% | -6% | 11%
Cc1ccc(N=Cc2cccc(O)c2O)c(C)c1 | -11% | 14µM* | -20% | -21% | -13% | 12%
O=C(NCCc1ccccc1Cl)c1ccc(Cn2c(=O)c3cccn3c3cccnc32)cc1 | . | . | -8% | -21% | . | -3%
Cc1cc(C(=O)N/N=C/c2cccc([N+](=O)[O-])c2O)n[nH]1 | -1% | 13µM* | -3% | 3% | -2% | 0%
